Laboratory results taken from PubChem BioAssay (NCATS).
Inconclusive results are not listed. Active and inactive are the calls of the source. Unless noted, calls come from the whole dose curve; as a rule, active = well fitted curve in the direction sought with a large enough effect; inconclusive = small, poorly fitted or top-dose-only effect, or another doubt; inactive = no such curve, though single readings can be large; an effect the other way counts as inactive or inconclusive.

What was measured:
[1] = qHTS for differential inhibitors of proliferation of Plasmodium falciparum line D10 (AID 1877);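 note: parasites grown with compound for 72 h before DNA staining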; note: potency is the fitted concentration of half-maximal effect
[2] = qHTS for differential inhibitors of proliferation of Plasmodium falciparum line Dd2 (AID 1882); settings: Potency: Plasmodium falciparum Dd2 proliferation inhibition; note: nearly all actives have a fitted effect of over 65% in size; note: potency is the fitted concentration of half-maximal effect
Summary of the method: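 RBC culture, 0.3% parasitemia / 2.5% Hct final; cpd added by pin tool in DMSO; 72 h, 37 C, 5% CO2; lysis buffer + SYBR Green I, o/n RT dark; FI 485/535; norm. to artemisinin 0.29 uM and DMSO.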

[3] = qHTS for differential inhibitors of proliferation of Plasmodium falciparum line HB3 (AID 1886); settings: Potency: Plasmodium falciparum HB3 proliferation inhibition;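 note: parasites grown with compound for 72 h before SYBR Green readout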; note: potency is the fitted concentration of half-maximal effect
[4] = molecular target: Ferritin light chain (Equus caballus) (UniProt P02791); experiment: qHTS Validation Assay for Identification of Novel General Anesthetics (AID 2323); note: series mostly up to about 77 µM
Summary of the method: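 Horse-spleen apoferritin (10 uM) in PBS with 50% saturated 1-aminoanthracene; compounds pin-transferred, 10 min at room temperature. Fluorescence read at 380/535 nm, normalized to free 1-AMA and 1-AMA/apoferritin values; four-parameter Hill fit.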

[5] = molecular target: ATP-dependent DNA helicase Q1 (Homo sapiens) (UniProt P46063); experiment: qHTS Validation Assay for Inhibitors of RecQ-Like Dna Helicase 1 (RECQ1) (AID 2353); note: potency is the fitted concentration of half-maximal effect
Summary of the method: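 RECQ1T1 50 nM; forked duplex (20 bp + 30-nt ss tails) 200 nM, ATP 2 mM final; pH 8.0, 2 mM MgCl2, 2.5 ug/ml poly(dI-dC); 15 min compound preincubation; discontinuous kinetic read over 2 h at RT.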

[6] = molecular target: RecQ-like DNA helicase BLM (Homo sapiens) (UniProt P54132); experiment: qHTS Validation Assay for Inhibitors of Bloom's syndrome helicase (BLM) (AID 2364); note: potency is the fitted concentration of half-maximal effect
Summary of the method: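 BLM 50 nM in 25 mM Tris-HCl pH 8.0, 5 mM NaCl, 2 mM MgCl2, 1 mM DTT, 0.01% Tween-20, 2.5 ug/ml poly(dI-dC); 15 min cpd preinc, RT. Start: 200 nM forked DNA + 2 mM ATP (final). TAMRA read, 2 reads 2 h apart.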

[7] = qHTS Assay for Modulators of Human Peripheral Myelin Protein 22 (PMP22) Expression/Activity (AID 1967; active = well fitted curve in the direction sought with a large enough effect in the signal ratio; the % refers to the signal ratio)
Summary of the method: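 Mouse MSC80 Schwann cells carrying Pmp22 promoter–green click beetle luciferase plus EF-alpha–red luciferase control, dosed 24 h at 37 °C. Dual-filter luminescence, overlap-corrected; %Activity from green/red ratio normalised to untreated cells, concentration-response curves fitted.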

[8] = qHTS for differential inhibitors of proliferation of Plasmodium falciparum line W2 (AID 1883); settings: Potency: Plasmodium falciparum W2 proliferation inhibition;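 note: parasites grown with compound for 72 h before lysis and staining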; note: potency is the fitted concentration of half-maximal effect

Measured: Potency

Chain of Ferritin light chain (Equus caballus) (P02791 2-175 limits assumed): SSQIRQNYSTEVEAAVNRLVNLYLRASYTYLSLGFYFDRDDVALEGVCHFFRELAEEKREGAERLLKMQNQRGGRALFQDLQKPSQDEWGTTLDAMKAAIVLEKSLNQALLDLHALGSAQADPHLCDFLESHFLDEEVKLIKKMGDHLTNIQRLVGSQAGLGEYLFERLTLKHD
Chain of ATP-dependent DNA helicase Q1 (Homo sapiens) (P46063 whole entry, looked up): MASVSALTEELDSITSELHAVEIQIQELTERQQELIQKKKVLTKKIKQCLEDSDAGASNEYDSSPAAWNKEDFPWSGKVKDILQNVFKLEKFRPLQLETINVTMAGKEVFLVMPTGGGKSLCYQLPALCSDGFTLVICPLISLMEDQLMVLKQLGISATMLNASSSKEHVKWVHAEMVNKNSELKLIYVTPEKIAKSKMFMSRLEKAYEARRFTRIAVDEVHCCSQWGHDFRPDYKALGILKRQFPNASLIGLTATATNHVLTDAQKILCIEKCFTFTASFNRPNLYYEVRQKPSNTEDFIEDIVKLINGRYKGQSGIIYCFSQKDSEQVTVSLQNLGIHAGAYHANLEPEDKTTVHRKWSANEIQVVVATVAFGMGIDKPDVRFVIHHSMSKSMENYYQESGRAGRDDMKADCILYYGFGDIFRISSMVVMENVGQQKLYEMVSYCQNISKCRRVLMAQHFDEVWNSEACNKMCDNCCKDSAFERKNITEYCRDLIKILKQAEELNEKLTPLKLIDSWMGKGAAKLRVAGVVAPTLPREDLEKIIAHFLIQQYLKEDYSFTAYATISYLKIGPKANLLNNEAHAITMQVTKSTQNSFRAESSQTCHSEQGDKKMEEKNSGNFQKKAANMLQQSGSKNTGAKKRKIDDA
Chain of RecQ-like DNA helicase BLM (Homo sapiens) (P54132 whole entry, looked up): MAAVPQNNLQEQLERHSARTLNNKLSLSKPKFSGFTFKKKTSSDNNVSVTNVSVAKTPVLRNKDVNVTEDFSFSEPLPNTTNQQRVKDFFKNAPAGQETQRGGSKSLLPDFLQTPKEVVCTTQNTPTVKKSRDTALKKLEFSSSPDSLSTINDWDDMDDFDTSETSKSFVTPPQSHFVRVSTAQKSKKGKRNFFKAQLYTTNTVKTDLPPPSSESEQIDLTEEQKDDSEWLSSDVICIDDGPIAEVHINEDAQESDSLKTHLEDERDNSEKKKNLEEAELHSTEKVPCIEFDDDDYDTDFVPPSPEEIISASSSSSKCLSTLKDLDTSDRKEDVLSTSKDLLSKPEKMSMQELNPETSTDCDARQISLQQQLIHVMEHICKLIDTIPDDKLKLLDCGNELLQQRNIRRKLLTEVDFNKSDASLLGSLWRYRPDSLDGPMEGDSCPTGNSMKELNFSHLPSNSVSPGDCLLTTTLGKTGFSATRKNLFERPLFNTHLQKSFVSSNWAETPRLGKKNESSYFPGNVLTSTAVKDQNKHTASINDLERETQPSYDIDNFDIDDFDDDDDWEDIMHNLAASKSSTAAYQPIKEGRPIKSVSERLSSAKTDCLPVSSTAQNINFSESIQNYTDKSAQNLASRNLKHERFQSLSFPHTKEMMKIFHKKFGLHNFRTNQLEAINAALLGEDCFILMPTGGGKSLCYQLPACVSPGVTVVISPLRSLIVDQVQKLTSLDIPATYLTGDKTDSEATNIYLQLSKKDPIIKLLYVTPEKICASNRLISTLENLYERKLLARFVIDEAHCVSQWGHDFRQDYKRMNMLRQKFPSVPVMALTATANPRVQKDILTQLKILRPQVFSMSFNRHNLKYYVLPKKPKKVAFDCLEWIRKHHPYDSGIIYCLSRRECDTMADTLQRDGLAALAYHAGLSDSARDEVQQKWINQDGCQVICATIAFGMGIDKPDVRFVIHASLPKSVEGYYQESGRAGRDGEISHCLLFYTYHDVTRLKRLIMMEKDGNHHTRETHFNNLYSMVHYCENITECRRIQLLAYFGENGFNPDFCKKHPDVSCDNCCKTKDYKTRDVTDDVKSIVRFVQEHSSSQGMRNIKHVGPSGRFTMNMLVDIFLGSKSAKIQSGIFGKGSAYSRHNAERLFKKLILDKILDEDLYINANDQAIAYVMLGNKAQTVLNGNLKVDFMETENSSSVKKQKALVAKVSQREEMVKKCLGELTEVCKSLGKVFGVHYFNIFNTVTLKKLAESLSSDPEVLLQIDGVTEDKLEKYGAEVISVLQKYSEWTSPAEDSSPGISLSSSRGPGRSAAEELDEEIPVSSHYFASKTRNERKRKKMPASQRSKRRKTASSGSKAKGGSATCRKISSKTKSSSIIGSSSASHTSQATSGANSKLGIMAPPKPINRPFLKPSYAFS

O=C(O)C1CCCNC1 (stereo unspecified)
inactive: [1] | [2] | [3] | [4] | [5] | [6]

Nc1ncnc2c1ncn2C1CCCO1 (stereo unspecified)
inactive: [1] | [2] | [3] | [4] | [5]

CCCCOc1cc(CC2CNC(=O)N2)ccc1OC (stereo unspecified)
inactive: [1] | [2] | [3] | [4] | [5] | [6]

Nc1ccc(-c2ccc3ccccc3n2)cc1
inactive: [1] | [2] | [4] | [5]

Nc1ccc(N2C(=O)c3ccccc3C2=O)c(Cl)c1
inactive: [1] | [2] | [3] | [5] | [6]

C=CC1(C)CC(=O)C2(O)C(C)(O1)C(OC(C)=O)C(O)C1C(C)(C)CCC(O)C12C (stereo unspecified)
inactive: [1] | [2] | [4] | [5]

N=S(=O)(O)Cc1noc2ccccc12
inactive: [1] | [2] | [3] | [7] | [5]

COc1cc2c(CCNC(C)=O)c[nH]c2cc1O
inactive: [1] | [2] | [3] | [4] | [5] | [6]

c1ccc2nc(C3=NCCN3)ccc2c1
inactive: [1] | [2] | [3] | [4] | [5] | [6]

COc1cc(N)c(Cl)cc1C(=O)OCCN1CCCCC1
inactive: [1] | [2] | [3] | [7] | [4] | [5] | [6]

Clc1nccc2c1ccc1ccccc12
inactive: [1] | [2] | [3] | [4] | [5] | [6]

O=C(O)Cc1ccc(O)c(O)c1
inactive: [1] | [2] | [3] | [4] | [5]

COC1(C2=NCCN2)COc2ccccc2O1 (stereo unspecified)
inactive: [1] | [2] | [3] | [4] | [5]

CN1CCC2(CCN3CCc4c(oc5ccccc45)C3C2)N(C)C1=O (stereo unspecified)
inactive: [1] | [2] | [4] | [5]

CCCCCC[C@@H]([C@@H](C)O)n1cnc2c(N)ncnc21
inactive: [1] | [2] | [3] | [4] | [5]

CCCn1c(=O)c2c(ncn2C)n(CCC)c1=O
inactive: [1] | [2] | [3] | [4] | [5]

Nc1ccc2c3c(cccc13)C(=O)NC2=O
inactive: [1] | [2] | [3] | [4]

O=C(O)/C(=C/c1c(C(=O)O)[nH]c2cc(Cl)cc(Cl)c12)c1ccccc1
inactive: [1] | [2] | [3] | [4] | [5]

CC(N)(Cc1ccc(O)c(O)c1)C(=O)O (stereo unspecified)
inactive: [1] | [2] | [3] | [4] | [5]

O=C(O)c1ccccc1Nc1cccc(OCc2ccc3ccccc3n2)c1
inactive: [1] | [2] | [3] | [4] | [5]

CC#CCOC(=O)c1c(C)nc2sc3c(c2c1N)CCC(O)C3 (stereo unspecified)
inactive: [1] | [2] | [3] | [5]

Nc1ncnc2c1ncn2C1CCCC1
inactive: [1] | [2] | [4] | [5]

CCCc1c(-c2ccc(O)cc2)nn(-c2ccc(O)cc2)c1-c1ccc(O)cc1
inactive: [1] | [2] | [3] | [5]

[N-]=[N+]=Nc1ccc(C(=O)CSC[C@H](NC(=O)CC[C@H](N)C(=O)O)C(=O)NCC(=O)O)cc1
inactive: [1] | [2] | [3]
active: [6] 28.2 µM

NC(=O)c1cc[n+](CC2=C(C(=O)O)N3C(=O)[C@@H](NC(=O)[C@@H](c4ccccc4)S(=O)(=O)[O-])[C@H]3SC2)cc1
inactive: [1] | [2] | [3] | [4] | [5] | [6]

COc1ccc(C(=O)NCc2cccnc2)cc1C(=O)NCc1cccnc1
inactive: [1] | [2] | [3] | [4] | [5]

c1ccc(C2CN3CCSC3=N2)cc1 (stereo unspecified)
inactive: [1] | [2] | [3] | [4] | [5] | [6]

O=c1oc(Cl)c(Cl)c2ccccc12
inactive: [1] | [2] | [3] | [5]

Oc1cc(O)c2c(c1)O[C@H](c1ccc(O)c(O)c1)[C@@H](O)C2
inactive: [1] | [2] | [3] | [4] | [5]

Oc1cc2c(cc1O)C(c1ccccc1)CNCC2 (stereo unspecified)
active: [8] 11.2 µM
inactive: [2] | [7] | [4] | [5]

O=C(O)Cc1c[nH]c2ccc(O)cc12
inactive: [1] | [2] | [4] | [5] | [6]

c1ccc2c(c1)CC(N1CCN(c3cccc4c3OCCO4)CC1)C2
active: [8] 5.01 µM
inactive: [1] | [5] | [6]

N#C/C(=C\c1ccc(O)c(O)c1)C(=O)NCCc1ccccc1
inactive: [5]
active: [2] 11.2 µM | [8] 10 µM | [3] 11.2 µM

O=S(=O)(c1cccc2c(Cl)cccc12)N1CCCNCC1
inactive: [4] | [5] | [6]
active: [2] 4.47 µM | [8] 1.58 µM

COC(=O)C(C)(N)Cc1ccc(O)cc1 (stereo unspecified)
active: [8] 12.6 µM
inactive: [2] | [4] | [5] | [6]

CCCCCCCCCCCCCCC[C@H](O)[C@H](N)CO
active: [8] 12.6 µM
inactive: [2] | [7] | [5]

CCCC(=O)NCCc1c2n(c3ccc(OC)cc13)CCCc1ccccc1-2
inactive: [5]
active: [1] 12.6 µM | [8] 7.94 µM | [3] 11.2 µM

CCCCCCCC/C=C\CCCCCCCC(=O)NCCc1ccc(O)c(O)c1
active: [2] 8.91 µM | [8] 7.94 µM | [3] 12.6 µM
inactive: [5]

CCCCOC(=O)NS(=O)(=O)c1sc(CC(C)C)cc1-c1ccc(Cn2c(CC)nc3c(C)cc(C)nc32)cc1
active: [1] 11.2 µM | [8] 7.94 µM | [3] 12.6 µM
inactive: [4] | [5]

NCC(O)c1ccc(O)c(O)c1 (stereo unspecified)
active: [8] 11.2 µM
inactive: [2] | [4] | [5]

COc1ccccc1N1CCN(CCCNc2c(C)c(=O)n(C)c(=O)n2C)CC1
inactive: [2] | [4] | [5] | [6]
active: [8] 8.91 µM

NC1(C(=O)O)CC1
inactive: [2] | [4] | [5]
active: [8] 12.6 µM

CC1CNCCN1S(=O)(=O)c1cccc2cnccc12 (stereo unspecified)
active: [8] 7.08 µM
inactive: [1] | [3] | [4] | [5] | [6]

CC(C)(CO)Cc1cc(C(C)(C)C)c(O)c(C(C)(C)C)c1
inactive: [2] | [5]
active: [8] 10 µM

Cc1nc(N=Nc2cc(S(=O)(=O)O)c3cc([N+](=O)[O-])cc(S(=O)(=O)O)c3c2)c(COP(=O)(O)O)c(C=O)c1O
inactive: [2] | [8] | [7] | [6]
active: [5] 11.2 µM

CCCOC(=O)c1c(-c2ccccc2)nc(CC)c(C(=O)SCC)c1CCC
active: [1] 12.6 µM | [8] 10 µM | [3] 17.8 µM
inactive: [5]
